The test concerns Candida albicans SNY425 biofilm. Briefly: biofilm OD600 with compound plus antifungal (OD600 (absorbance)); higher = more biofilm remaining.
Setting [1] is: assay detail: disruption of 24-h mature biofilm (compound + antifungal for a second 24 h).
Where [2] appears, read: assay detail: sustained inhibition (compound + antifungal during 90-min adherence and 24-h growth).

± gives the uncertainty stated by the source.

As for `NC(=O)c1cccc(-c2cccc(OC(=O)NC3CCCCC3)c2)c1` + C[C@@H]1[C@H](O)[C@@H](C)/C=C/C=C/C=C/C=C/C=C/C=C/C=C/[C@H](O[C@@H]2O[C@H](C)[C@@H](O)[C@H](N)[C@@H]2O)C[C@@H]2O[C@](O)(C[C@@H](O)C[C@@H](O)[C@H](O)CC[C@@H](O)C[C@@H](O)CC(=O)O[C@H]1C)C[C@H](O)[C@H]2C(=O)O [amphotericin B] (first compound 12.5 µM), the “biofilm OD600” value was 0.295 ± 0.0047 under setting [1] and 0.178 ± 0.0061 under setting [2].
As for `NC(N)=NCCC[C@H](NC(=O)[C@@H]1CCCN1C(=O)[C@H](N)Cc1ccccc1)C(=O)CCl` + OC(Cn1cncn1)(Cn1cncn1)c1ccc(F)cc1F [fluconazole] (first compound 12.5 µM), the “biofilm OD600” value is 0.269 ± 0.0072 under setting [1] and 0.159 ± 0.011 under setting [2].
`CO[C@@H]1[C@H](OC(=O)/C=C/C=C/C=C/C=C/C(=O)O)CC[C@]2(CO2)[C@H]1[C@@]1(C)O[C@@H]1CC=C(C)C` [Fumagillin] + CC[C@H](C)C[C@H](C)CCCCCCCCC(=O)N[C@H]1C[C@@H](O)[C@@H](NCCN)NC(=O)[C@@H]2[C@@H](O)CCN2C(=O)[C@H]([C@H](O)CCN)NC(=O)[C@H]([C@H](O)[C@@H](O)c2ccc(O)cc2)NC(=O)[C@@H]2C[C@@H](O)CN2C(=O)[C@H]([C@@H](C)O)NC1=O [caspofungin] (first compound 12.5 µM): the “biofilm OD600” value is, setting by setting: under setting [1], 0.257 ± 0.0085; under setting [2], 0.166 ± 0.0044.
For `C[C@]1(Cn2ccnn2)[C@H](C(=O)O)N2C(=O)C[C@H]2S1(=O)=O` [Tazobactam] + CC[C@H](C)C[C@H](C)CCCCCCCCC(=O)N[C@H]1C[C@@H](O)[C@@H](NCCN)NC(=O)[C@@H]2[C@@H](O)CCN2C(=O)[C@H]([C@H](O)CCN)NC(=O)[C@H]([C@H](O)[C@@H](O)c2ccc(O)cc2)NC(=O)[C@@H]2C[C@@H](O)CN2C(=O)[C@H]([C@@H](C)O)NC1=O [caspofungin] (first compound 12.5 µM), the “biofilm OD600” value by setting is: under setting [1], 0.275 ± 0.014; under setting [2], 0.181 ± 0.0097.
Taken in the same sequence, the figures for `CC(C)(C)NC(=O)[C@@H]1CN(Cc2cccnc2)CCN1C[C@@H](O)C[C@@H](Cc1ccccc1)C(=O)N[C@H]1c2ccccc2C[C@H]1O` [indinavir] + C[C@@H]1[C@H](O)[C@@H](C)/C=C/C=C/C=C/C=C/C=C/C=C/C=C/[C@H](O[C@@H]2O[C@H](C)[C@@H](O)[C@H](N)[C@@H]2O)C[C@@H]2O[C@](O)(C[C@@H](O)C[C@@H](O)[C@H](O)CC[C@@H](O)C[C@@H](O)CC(=O)O[C@H]1C)C[C@H](O)[C@H]2C(=O)O [amphotericin B] (first compound 12.5 µM) were 0.283 ± 0.0099 and 0.228 ± 0.0076.
Taken in the same sequence, the figures for `C[C@H](NC(=O)[C@@H]1CCCN1C(=O)[C@@H]1CCCN1C(=O)[C@@H](O)[C@H](N)Cc1ccccc1)C(N)=O` [Apstatin] + C[C@@H]1[C@H](O)[C@@H](C)/C=C/C=C/C=C/C=C/C=C/C=C/C=C/[C@H](O[C@@H]2O[C@H](C)[C@@H](O)[C@H](N)[C@@H]2O)C[C@@H]2O[C@](O)(C[C@@H](O)C[C@@H](O)[C@H](O)CC[C@@H](O)C[C@@H](O)CC(=O)O[C@H]1C)C[C@H](O)[C@H]2C(=O)O [amphotericin B] (first compound 12.5 µM) were 0.294 ± 0.0093 and 0.193 ± 0.0078.
For the molecule `CC(C)c1nc(CN(C)C(=O)N[C@H](C(=O)N[C@@H](Cc2ccccc2)C[C@H](O)[C@H](Cc2ccccc2)NC(=O)OCc2cncs2)C(C)C)cs1` [ritonavir] + C[C@@H]1[C@H](O)[C@@H](C)/C=C/C=C/C=C/C=C/C=C/C=C/C=C/[C@H](O[C@@H]2O[C@H](C)[C@@H](O)[C@H](N)[C@@H]2O)C[C@@H]2O[C@](O)(C[C@@H](O)C[C@@H](O)[C@H](O)CC[C@@H](O)C[C@@H](O)CC(=O)O[C@H]1C)C[C@H](O)[C@H]2C(=O)O [amphotericin B] (first compound 12.5 µM), the “biofilm OD600” value under setting [1] stood at 0.246 ± 0.0053 and the “biofilm OD600” value under setting [2] was found to be 0.146 ± 0.0034.
`CCC(C)[C@H](NS(=O)(=O)c1cccc2ccccc12)C(=O)N[C@H](C=O)Cc1c[nH]c2ccccc12` (some centres not stated) + OC(Cn1cncn1)(Cn1cncn1)c1ccc(F)cc1F [fluconazole] (first compound 12.5 µM): the “biofilm OD600” value runs as follows: under setting [1], 0.249 ± 0.0046; under setting [2], 0.14 ± 0.0069.
On to `CCC[C@@]1(CCc2ccccc2)CC(O)=C([C@H](CC)c2cccc(NS(=O)(=O)c3ccc(C(F)(F)F)cn3)c2)C(=O)O1` [tipranavir] + OC(Cn1cncn1)(Cn1cncn1)c1ccc(F)cc1F [fluconazole] (first compound 12.5 µM), for which the “biofilm OD600” value runs as follows: under setting [1], 0.256 ± 0.0057; under setting [2], 0.143 ± 0.0085.
Take `COC(=O)C[C@H](NC(=O)[C@H](C)NC(=O)[C@@H](NC(=O)OCc1ccccc1)C(C)C)C(=O)CF` + OC(Cn1cncn1)(Cn1cncn1)c1ccc(F)cc1F [fluconazole] (first compound 12.5 µM): the “biofilm OD600” value by setting is: under setting [1], 0.283 ± 0.0098; under setting [2], 0.12 ± 0.0089.
`CCOC(=O)[C@H](CCc1ccccc1)N[C@@H](C)C(=O)N1CCC[C@H]1C(=O)O` [Enalapril] + CC[C@H](C)C[C@H](C)CCCCCCCCC(=O)N[C@H]1C[C@@H](O)[C@@H](NCCN)NC(=O)[C@@H]2[C@@H](O)CCN2C(=O)[C@H]([C@H](O)CCN)NC(=O)[C@H]([C@H](O)[C@@H](O)c2ccc(O)cc2)NC(=O)[C@@H]2C[C@@H](O)CN2C(=O)[C@H]([C@@H](C)O)NC1=O [caspofungin] (first compound 12.5 µM): the “biofilm OD600” value reads like this: under setting [1], 0.266 ± 0.012; under setting [2], 0.207 ± 0.011.
Regarding `C[C@H](NC(=O)[C@@H]1CCCN1C(=O)[C@@H]1CCCN1C(=O)[C@@H](O)[C@H](N)Cc1ccccc1)C(N)=O` [Apstatin] + CC[C@H](C)C[C@H](C)CCCCCCCCC(=O)N[C@H]1C[C@@H](O)[C@@H](NCCN)NC(=O)[C@@H]2[C@@H](O)CCN2C(=O)[C@H]([C@H](O)CCN)NC(=O)[C@H]([C@H](O)[C@@H](O)c2ccc(O)cc2)NC(=O)[C@@H]2C[C@@H](O)CN2C(=O)[C@H]([C@@H](C)O)NC1=O [caspofungin] (first compound 12.5 µM), the “biofilm OD600” value by setting is: under setting [1], 0.292 ± 0.0095; under setting [2], 0.185 ± 0.0079.
`CC(C)(C)NC(=O)[C@@H]1CN(Cc2cccnc2)CCN1C[C@@H](O)C[C@@H](Cc1ccccc1)C(=O)N[C@H]1c2ccccc2C[C@H]1O` [indinavir] + OC(Cn1cncn1)(Cn1cncn1)c1ccc(F)cc1F [fluconazole] (first compound 12.5 µM): the “biofilm OD600” value reads like this: under setting [1], 0.273 ± 0.013; under setting [2], 0.17 ± 0.015.
Taken in the same sequence, the figures for `CNC(=O)[C@H](Cc1c[nH]c2ccccc12)NC(=O)[C@@H](CC(=O)NO)CC(C)C` + CC[C@H](C)C[C@H](C)CCCCCCCCC(=O)N[C@H]1C[C@@H](O)[C@@H](NCCN)NC(=O)[C@@H]2[C@@H](O)CCN2C(=O)[C@H]([C@H](O)CCN)NC(=O)[C@H]([C@H](O)[C@@H](O)c2ccc(O)cc2)NC(=O)[C@@H]2C[C@@H](O)CN2C(=O)[C@H]([C@@H](C)O)NC1=O [caspofungin] (first compound 12.5 µM) were 0.278 ± 0.01 and 0.187 ± 0.0076.
`CC(C)CN(C[C@@H](O)[C@H](Cc1ccccc1)NC(=O)O[C@H]1CCOC1)S(=O)(=O)c1ccc(N)cc1` [amprenavir] + OC(Cn1cncn1)(Cn1cncn1)c1ccc(F)cc1F [fluconazole] (first compound 12.5 µM): the “biofilm OD600” value reads like this: under setting [1], 0.264 ± 0.0069; under setting [2], 0.16 ± 0.011.
As for `CC(C)(C)NC(=O)[C@@H]1C[C@@H]2CCCC[C@@H]2CN1C[C@@H](O)[C@H](Cc1ccccc1)NC(=O)[C@H](CC(N)=O)NC(=O)c1ccc2ccccc2n1` [saquinavir] + C[C@@H]1[C@H](O)[C@@H](C)/C=C/C=C/C=C/C=C/C=C/C=C/C=C/[C@H](O[C@@H]2O[C@H](C)[C@@H](O)[C@H](N)[C@@H]2O)C[C@@H]2O[C@](O)(C[C@@H](O)C[C@@H](O)[C@H](O)CC[C@@H](O)C[C@@H](O)CC(=O)O[C@H]1C)C[C@H](O)[C@H]2C(=O)O [amphotericin B] (first compound 12.5 µM), the “biofilm OD600” value was 0.243 ± 0.0076 under setting [1] and 0.0922 ± 0.0023 under setting [2].
Regarding `CC(NC(=O)C(Cc1ccccc1)NC(=O)OCc1ccccc1)C(=O)CF` (configuration not stated) + OC(Cn1cncn1)(Cn1cncn1)c1ccc(F)cc1F [fluconazole] (first compound 12.5 µM), the “biofilm OD600” value reads like this: under setting [1], 0.287 ± 0.011; under setting [2], 0.119 ± 0.0049.
The corresponding values for `CSCCC(C=O)NC(=O)C(CC(C)C)NC(=O)[C@H](CC(C)C)NC(C)=O` (some centres not stated) [Calpain Inhibitor II (ALLM)] + OC(Cn1cncn1)(Cn1cncn1)c1ccc(F)cc1F [fluconazole] (first compound 12.5 µM) are 0.239 ± 0.0058 and 0.146 ± 0.0052.
For the molecule `O=C(NCCCCN1CCOCC1)c1cc2ccccc2o1` + C[C@@H]1[C@H](O)[C@@H](C)/C=C/C=C/C=C/C=C/C=C/C=C/C=C/[C@H](O[C@@H]2O[C@H](C)[C@@H](O)[C@H](N)[C@@H]2O)C[C@@H]2O[C@](O)(C[C@@H](O)C[C@@H](O)[C@H](O)CC[C@@H](O)C[C@@H](O)CC(=O)O[C@H]1C)C[C@H](O)[C@H]2C(=O)O [amphotericin B] (first compound 12.5 µM), the “biofilm OD600” value is, setting by setting: under setting [1], 0.262 ± 0.0087; under setting [2], 0.216 ± 0.013.
In the case of `CO[C@@H]1[C@H](OC(=O)/C=C/C=C/C=C/C=C/C(=O)O)CC[C@]2(CO2)[C@H]1[C@@]1(C)O[C@@H]1CC=C(C)C` [Fumagillin] + OC(Cn1cncn1)(Cn1cncn1)c1ccc(F)cc1F [fluconazole] (first compound 12.5 µM), the “biofilm OD600” value was 0.246 ± 0.013 under setting [1] and 0.117 ± 0.0056 under setting [2].
Taken in the same sequence, the figures for `CC(C)C[C@H](NC(=O)N[C@H](C(=O)N[C@@H](CCC(N)=O)C(=O)N[C@@H](C)C=O)[C@@H]1CCNC(=N)N1)C(=O)O` [Elastatinal] + CC[C@H](C)C[C@H](C)CCCCCCCCC(=O)N[C@H]1C[C@@H](O)[C@@H](NCCN)NC(=O)[C@@H]2[C@@H](O)CCN2C(=O)[C@H]([C@H](O)CCN)NC(=O)[C@H]([C@H](O)[C@@H](O)c2ccc(O)cc2)NC(=O)[C@@H]2C[C@@H](O)CN2C(=O)[C@H]([C@@H](C)O)NC1=O [caspofungin] (first compound 12.5 µM) were 0.263 ± 0.0069 and 0.189 ± 0.011.

For the origin of these results see the supplement of paper PMC7261846.
